These results are taken from PubChem BioAssay.

Calls of active or inactive are those of the source. Unless noted, how the calls were made is not given here.

The nature of assay [1]: HepG2 liver cancer cell viability effects, profiling panel, resazurin fluorescence, 24 h, PK04 Diversity Set (AID 1172). Further: test concentration not given here. Conditions: higher = more signal.
Assay [2] is described as follows: basal S. cerevisiae growth modulation, no modifier, primary screen, OD600, strain BY4716, 24 h, basal condition (AID 1173). The conditions noted are these: OD600, 24 h, higher = more signal, called active from +8 up or from −8 down.
The nature of assay [3]: MM1S myeloma cell viability, profiling panel, resazurin fluorescence, basal, 24 h, PK04 Diversity Set (AID 1174).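 Further: MM1S multiple myeloma cell line; test concentration not given here.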 The conditions noted are these: higher = more signal, called active from +8 up or from −8 down.
For assay [4], the target named is Dihydroorotate dehydrogenase (quinone), mitochondrial (Plasmodium falciparum (isolate 3D7)) (UniProt Q08210). Kind of assay: PfDHODH enzyme inhibitors, primary screen, biochemical, C-terminal His tag, absorbance 600 nm (AID 1175).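 Further: recombinant parasite enzyme with a five histidine tag at its C terminus; test concentration not given here.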 Conditions: DCIP absorbance 600 nm, higher = more signal, called active from +8 up or from −8 down.
Sequence of Dihydroorotate dehydrogenase (quinone), mitochondrial (Plasmodium falciparum (isolate 3D7)) (Q08210 whole entry, looked up): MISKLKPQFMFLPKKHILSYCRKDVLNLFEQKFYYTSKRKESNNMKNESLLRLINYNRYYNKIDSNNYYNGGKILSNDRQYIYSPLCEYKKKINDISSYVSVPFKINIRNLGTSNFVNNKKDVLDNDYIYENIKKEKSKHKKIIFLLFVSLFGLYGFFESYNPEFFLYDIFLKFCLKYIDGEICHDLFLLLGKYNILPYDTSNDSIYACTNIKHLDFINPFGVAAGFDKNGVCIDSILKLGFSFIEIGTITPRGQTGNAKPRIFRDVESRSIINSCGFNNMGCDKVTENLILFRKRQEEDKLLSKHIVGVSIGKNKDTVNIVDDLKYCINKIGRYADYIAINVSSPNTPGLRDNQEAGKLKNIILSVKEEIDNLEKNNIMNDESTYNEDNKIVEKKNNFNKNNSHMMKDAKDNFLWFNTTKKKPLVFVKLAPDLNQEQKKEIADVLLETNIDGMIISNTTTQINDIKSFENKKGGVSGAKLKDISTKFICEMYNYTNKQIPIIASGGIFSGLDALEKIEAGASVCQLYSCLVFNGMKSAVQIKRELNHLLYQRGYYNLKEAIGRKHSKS
Assay [5] in a line: P. aeruginosa biofilm formation inhibitors, primary screen, strain PAO1, LB-PBS medium, absorbance 600 nm (AID 1176). Further: test concentration not given here. The conditions noted are these: P. aeruginosa PAO1 growth/biofilm, A600, 12 h; higher = more signal.
The nature of assay [6]: S. cerevisiae RM11-1a growth modifiers, primary screen, strain RM11-1a, OD600, basal, 24 h (AID 1177).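 Further: cultures grown under basal conditions with no added stressor; test concentration not given here.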 Conditions: OD600, 24 h, higher = more signal, called active from +8 up or from −8 down.
A short description of assay [7]: E. coli acrAB mutant growth effects, primary screen, E. coli filamentation inducers, strain DRC39, OD650, 24 h (AID 1178).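 Further: growth measured as culture turbidity by optical density at 650 nm; test concentration not given here.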 Conditions: higher = more signal, called active from +8 up or from −8 down.
Assay [8] in a line: E. coli acrAB mutant growth effects, primary screen, E. coli filamentation inducers, strain DRC39, OD650, 48 h (AID 1179).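 Further: screen aims at cell division blockers that make cells filament.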 Conditions: E. coli DRC39 delta-acrAB growth, higher = more signal, called active from +8 up or from −8 down.
Assay [9] is described as follows: RPMI8226 myeloma cell viability, profiling panel, resazurin fluorescence, basal, 24 h, PK04 Diversity Set (AID 1180).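 Further: RPMI8826 multiple myeloma cell line at 5000 cells per well; test concentration not given here.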 The conditions noted are these: higher = more signal.
In assay [10] the target is E3 ubiquitin-protein ligase XIAP (Homo sapiens) (UniProt P98170). Kind of assay: XIAP binders, primary screen, biophysical, small-molecule microarray, fluorescence 635 nm (AID 1181).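 Further: score merges 667 nm emission and signal to noise over triplicate slides.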 The conditions noted are these: small-molecule microarray binding, higher = more signal.
Sequence of E3 ubiquitin-protein ligase XIAP (Homo sapiens) (P98170 whole entry, looked up): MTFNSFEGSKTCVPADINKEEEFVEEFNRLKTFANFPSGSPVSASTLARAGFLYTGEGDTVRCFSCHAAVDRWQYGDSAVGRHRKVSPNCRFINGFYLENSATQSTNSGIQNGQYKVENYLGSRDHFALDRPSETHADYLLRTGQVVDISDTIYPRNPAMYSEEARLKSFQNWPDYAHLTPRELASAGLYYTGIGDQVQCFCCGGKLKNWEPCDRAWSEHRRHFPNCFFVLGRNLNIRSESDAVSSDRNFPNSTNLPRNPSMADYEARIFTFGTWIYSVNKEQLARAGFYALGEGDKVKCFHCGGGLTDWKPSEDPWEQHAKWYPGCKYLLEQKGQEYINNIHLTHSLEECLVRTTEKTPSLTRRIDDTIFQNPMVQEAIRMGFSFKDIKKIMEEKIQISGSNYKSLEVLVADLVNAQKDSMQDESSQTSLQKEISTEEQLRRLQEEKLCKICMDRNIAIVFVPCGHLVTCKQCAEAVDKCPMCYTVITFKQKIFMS

As for `[N-]=[N+]=NCc1ccccc1[C@@H]1OC(c2ccc(OCCCO)cc2)=N[C@]1(Cc1ccccc1)C(=O)N1CCCCC1`, the z-score is -0.596 in [1]; -1.11 (inactive) in assay [2]; -1.3 (inactive) in [3]; -0.621 (inactive) in assay [5]; 1.48 (inactive) in [6]; 0.775 (inactive) in assay [7]. Further, the values for the z-score in assay [8] and in assay [9] were 0.345 (inactive) and -0.94, respectively. The figures for the composite z-score in [4] and in [10] were 0.678 (inactive) and -0.257, respectively.
On to `CCOC(=O)C[C@H]1[C@H](OC(=O)Cc2ccc3c(c2)OCO3)[C@@H](NC(=O)c2ccc(-c3ccccc3)cc2)c2cc(OCCCO)ccc2N1C(=O)c1ccccc1`, for which the z-score in [1] is 0.0575; in assay [2] it was 0.188 (inactive); in assay [3] it was 0.106 (inactive); in [5], 0.608 (inactive); in [6] it was 0.412 (inactive); in assay [7], 1.02 (inactive). Moreover, the z-score was 1.16 (inactive) in assay [8] and -0.264 in assay [9]. The values for the composite z-score in assay [4] and in assay [10] were -0.0887 (inactive) and -0.17, respectively.
As to `C=CC(=C)C1=CCO[C@@H]1[C@H]1CCCN1S(=O)(=O)c1ccccc1[N+](=O)[O-]`, the z-score is 1.09 in [1]; -0.793 (inactive) in assay [2]; -0.22 (inactive) in assay [3]; -0.578 (inactive) in assay [5]; 0.223 (inactive) in assay [6]; 0.858 (inactive) in assay [7]. Besides, the values for the z-score in assay [8] and in assay [9] were 0.714 (inactive) and 0.187, respectively. The composite z-score in [4] was -0.426 (inactive); in assay [10], -0.119.
Regarding `CC(C)NC(=O)[C@@H]1c2ccccc2C(=O)N(Cc2ccccc2Cl)[C@H]1c1ccc(CO)cc1`, the z-score is 1.6 in [1]; -0.197 (inactive) in assay [2]; -0.27 (inactive) in [3]; 0.183 (inactive) in assay [5]; 0.358 (inactive) in assay [6]; 0.696 (inactive) in assay [7]. The results for the z-score in assay [8] and in [9] were 0.661 (inactive) and 0.131, respectively. Besides, the composite z-score is 0.233 (inactive) in assay [4] and 0.103 in [10].
In the case of `COC(=O)[C@@]1(Cc2ccccc2)N=C(c2ccc(OCCCO)cc2)O[C@H]1c1ccccc1N=[N+]=[N-]`, the z-score in assay [1] was -0.914; in assay [2], 0.0975 (inactive); in [3], -2.58 (inactive); in assay [5], 1.49 (inactive); in [6], 1.57 (inactive); in assay [7], 0.368 (inactive). Also, the z-score in assay [8] was 0.752 (inactive); in assay [9], -2.93. For the same compound, the composite z-score was 0.0308 (inactive) in assay [4] and 0.723 in [10].
Take `C[C@]1(C(=O)NCc2ccccc2)c2ccccc2C(=O)N(Cc2ccc(OC(F)(F)F)cc2)[C@H]1c1ccc(CO)cc1`: the z-score was 0.333 in assay [1]; -1.51 (inactive) in assay [2]; 1.51 (inactive) in [3]; 0.609 (inactive) in assay [5]; -0.593 (inactive) in assay [6]; 1 (inactive) in assay [7]. Also, the results for the z-score in [8] and in assay [9] were 0.806 (inactive) and 1.19, respectively. Besides, the composite z-score in assay [4] was -0.482 (inactive); in assay [10], -0.0872.
Regarding `C=C[C@H](C)[C@@H](O)c1ccc(O)c2ccccc12`, the z-score in assay [1] is 0.146; in [2], -12.2 (active); in assay [3] it was -1 (inactive); in [5] it was 1.03 (inactive); in assay [6] it was 0.248 (inactive); in assay [7], 0.537 (inactive). The values for the z-score in [8] and in [9] were 0.445 (inactive) and -0.791, respectively. For the same compound, the composite z-score in assay [4] is -0.177 (inactive); in assay [10], -0.0622.
As to `COC(=O)[C@@]1(Cc2ccc(OC)cc2)[C@H]2c3cc(C(=O)N(C)C)n(Cc4c(OC)[nH]cc(C)c4=O)c3C[C@H]2CN1C(=O)c1ccccc1`, the z-score is -0.672 in assay [1]; 0.87 (inactive) in assay [2]; -2.62 (inactive) in [3]; 0.7 (inactive) in [5]; -0.838 (inactive) in assay [6]; 0.0795 (inactive) in assay [7]. Moreover, the z-score in assay [8] is 0.574 (inactive); in assay [9], -1.93. The composite z-score in [4] was -0.967 (inactive); in [10] it was 0.295.
With `O=c1oc(-c2ccccc2)nc2cc(Br)ccc12`, the z-score is -0.284 in assay [1]; -2.41 (inactive) in [2]; 0.0202 (inactive) in [3]; 0.0493 (inactive) in assay [5]; 1.6 (inactive) in assay [6]; -0.117 (inactive) in assay [7]. Besides, the z-score in assay [8] is -0.39 (inactive); in [9], -0.194. The composite z-score in [4] is 0.336 (inactive); in [10] it was 0.208.
Consider `CC(C)(C)OC(=O)CC[C@@]1(C(=O)NCCN2CCOCC2)N=C(c2ccc(OCCCO)cc2)O[C@@H]1c1ccccc1`, for which the z-score in [1] is -0.781; in [2], -0.712 (inactive); in assay [3], 0.596 (inactive); in assay [5], -0.347 (inactive); in assay [6], 0.572 (inactive); in assay [7], 1.15 (inactive). The z-score in assay [8] was 1.32 (inactive); in assay [9], 0.641. In addition, the composite z-score in [4] was -0.317 (inactive); in assay [10], 0.228.
In the case of `Cc1cc(C)c(C(O)C2C=CC3C(=O)N(c4ccccc4)C(=O)C3N2Nc2ccc(C#N)cc2)c(C)c1` (stereo not given), the z-score in assay [1] was -0.833; in assay [2], 0.011 (inactive); in assay [3], 0.0952 (inactive); in assay [5], 1.26 (inactive); in assay [6], 0.384 (inactive); in assay [7] it was -0.232 (inactive). The z-score in [8] is -0.185 (inactive); in assay [9], -0.451. Further, the composite z-score in assay [4] was 0.623 (inactive); in assay [10], -0.253.
On to `COC(=O)[C@]1(Cc2ccccc2N=[N+]=[N-])N=C(c2ccc(OCCCO)cc2)O[C@@H]1c1ccccc1N=[N+]=[N-]`, for which the z-score in assay [1] was -3.41; in [2], -0.569 (inactive); in assay [3], -6.71 (inactive); in [5] it was 0.755 (inactive); in assay [6], -0.0599 (inactive); in [7] it was 0.2 (inactive). Also, the z-score was -0.54 (inactive) in assay [8] and -7 in [9]. Besides, the composite z-score in assay [4] is 0.519 (inactive); in assay [10] it was 0.165.
Turning to `CCCCCN1CC=CC23O[C@@H]4/C=C\CCC(C)OC(=O)C4[C@H]2C(=O)N(CCCCCO)[C@@H]3C1=O` (stereo not given in full), the z-score in [1] is 0.58; in [2], -1.12 (inactive); in assay [3] it was 0.699 (inactive); in assay [5] it was 0.357 (inactive); in assay [6] it was -1.01 (inactive); in assay [7], 0.683 (inactive). The z-score in assay [8] was 0.389 (inactive); in assay [9], 0.522. Moreover, the composite z-score in [4] was 0.121 (inactive); in assay [10], -0.144.
